Measured values taken from PubChem BioAssay AID1159580 (chemical genetic matrix, 2015).
Out of some 5,500 compounds screened, about 2,000 (36%) were called active. Another 18% or so got no clear call; they are omitted. Cut-off read from the data, not from the text of the source: active = normalized growth mostly below about 0.91 (no sharp cut-off); inconclusive = no clear call, values can overlap the other calls; inactive = mostly above about 0.92. The list shows a part of the results.

Test: chemical genetic growth profiling, strain panel (AID 1159580);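 note: tested at 20 µM; growth read once vehicle control cultures reached saturation at 30 °C; 1 = growth at the plate median or of vehicle wells; lower values mean less growth of the strain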
Conditions: S. cerevisiae deletion strains, growth OD
[1] = locus YDL101C, strain DUN1, stronger effect = lower value
[2] = locus YHR030C, strain SLT2, stronger effect = lower value
[3] = locus YAR019C, strain CDC15, stronger effect = lower value
[4] = locus YBL105C, strain PKC1, stronger effect = lower value
[5] = locus YBR135W, strain CKS1, stronger effect = lower value
[6] = locus YBR136W, strain MEC1, stronger effect = lower value
[7] = locus YBR160W, strain CDC28, stronger effect = lower value
[8] = locus YDL017W, strain CDC7, stronger effect = lower value
[9] = locus YDL028C, strain MPS1, stronger effect = lower value
[10] = locus YDL108W, strain KIN28, stronger effect = lower value
[11] = locus YDL132W, strain cdc53, stronger effect = lower value
[12] = locus YDL214C, strain PRR2, stronger effect = lower value
[13] = locus YDR052C, strain DBF4, stronger effect = lower value
[14] = locus YDR054C, strain cdc34, stronger effect = lower value
[15] = locus YDR226W, strain ADK1, stronger effect = lower value
[16] = locus YDR477W, strain SNF1, stronger effect = lower value
[17] = locus YER123W, strain YCK3, stronger effect = lower value
[18] = locus YER133W, strain GLC7, stronger effect = lower value
[19] = locus YFL009W, strain cdc4, stronger effect = lower value
[20] = locus YFL029C, strain CAK1, stronger effect = lower value
[21] = locus YFR003C, strain YPI1, stronger effect = lower value
[22] = locus YFR019W, strain FAB1, stronger effect = lower value
[23] = locus YFR028C, strain CDC14, stronger effect = lower value
[24] = locus YGR040W, strain KSS1, stronger effect = lower value
[25] = locus YGR052W, strain FMP48, stronger effect = lower value
[26] = locus YGR092W, strain DBF2, stronger effect = lower value
[27] = locus YHR079C, strain IRE1, stronger effect = lower value
[28] = locus YHR082C, strain KSP1, stronger effect = lower value
[29] = locus YHR205W, strain SCH9, stronger effect = lower value
[30] = locus YIL147C, strain SLN1, stronger effect = lower value
[31] = locus YJL095W, strain BCK1, stronger effect = lower value
[32] = locus YJL128C, strain PBS2, stronger effect = lower value
[33] = locus YJL157C, strain FAR1, stronger effect = lower value
[34] = locus YJR016C, strain ILV3, stronger effect = lower value
[35] = locus YJR066W, strain TOR1 (second series), stronger effect = lower value
[36] = locus YJR066W, strain TOR1, stronger effect = lower value
[37] = locus YKL048C, strain ELM1, stronger effect = lower value
[38] = locus YKL067W, strain YNK1, stronger effect = lower value
[39] = locus YKL101W, strain HSL1, stronger effect = lower value
[40] = locus YKL193C, strain SDS22, stronger effect = lower value
[41] = locus YKL203C, strain TOR2, stronger effect = lower value
[42] = locus YLR113W, strain HOG1, stronger effect = lower value
[43] = locus YLR133W, strain CKI1, stronger effect = lower value
[44] = locus YLR403W, strain SFP1, stronger effect = lower value
[45] = locus YML070W, strain DAK1, stronger effect = lower value
[46] = locus YMR001C, strain CDC5, stronger effect = lower value
[47] = locus YMR205C, strain PFK2 (second series), stronger effect = lower value
[48] = locus YMR277W, strain FCP1, stronger effect = lower value
[49] = locus YNL006W, strain LST8, stronger effect = lower value
[50] = locus YNL020C, strain ARK1, stronger effect = lower value
[51] = locus YNL161W, strain CBK1, stronger effect = lower value
[52] = locus YNL183C, strain NPR1, stronger effect = lower value
[53] = locus YNL207W, strain RIO2, stronger effect = lower value
[54] = locus YNL222W, strain SSU72, stronger effect = lower value
[55] = locus YNL307C, strain MCK1 (second series), stronger effect = lower value
[56] = locus YOL078W, strain AVO1, stronger effect = lower value
[57] = locus YOL136C, strain PFK27, stronger effect = lower value
[58] = locus YOR061W, strain CKA2, stronger effect = lower value
[59] = locus YOR119C, strain RIO1, stronger effect = lower value
[60] = locus YOR231W, strain MKK1, stronger effect = lower value
[61] = locus YOR329C, strain SCD5, stronger effect = lower value
[62] = locus YPL031C, strain PHO85, stronger effect = lower value
[63] = locus YPL153C, strain RAD53, stronger effect = lower value
[64] = locus YPL204W, strain HRR25, stronger effect = lower value
[65] = locus YPL209C, strain IPL1, stronger effect = lower value
[66] = locus YPL256C, strain CLN2, stronger effect = lower value
[67] = locus YPR025C, strain CCL1, stronger effect = lower value
[68] = locus YPR106W, strain ISR1, stronger effect = lower value
[69] = locus YPR111W, strain DBF20, stronger effect = lower value
[70] = strain NNK1, stronger effect = lower value
[71] = strain TSCII, stronger effect = lower value

Measured: normalized growth

Cn1ncc(C(=O)O/N=C(/N)c2cc(C(F)(F)F)cc(C(F)(F)F)c2)c1-n1cccc1
inactive: locus YAL013W, strain DEP1, stronger effect = lower value 1.02 | locus YBR229C, strain ROT2, stronger effect = lower value 1.01 | [1] 1.01 | locus YDL134C, strain PPH21, stronger effect = lower value 1.02 | locus YDR150W, strain NUM1, stronger effect = lower value 0.963 | locus YEL061C, strain CIN8, stronger effect = lower value 0.999 | locus YGR078C, strain PAC10, stronger effect = lower value 1 | [2] 0.972 | locus YHR087W, strain rtc3, stronger effect = lower value 0.996 | locus YJR043C, strain POL32, stronger effect = lower value 0.999 | locus YJR075W, strain HOC1, stronger effect = lower value 0.972 | locus YKL190W, strain CNB1, stronger effect = lower value 1.01 | locus YLR039C, strain RIC1, stronger effect = lower value 0.958 | locus YLR058C, strain SHM2 (second series), stronger effect = lower value 1 | locus YLR085C, strain ARP6, stronger effect = lower value 0.984 | locus YLR262C, strain YPT6, stronger effect = lower value 1.03 | locus YML094W, strain GIM5, stronger effect = lower value 0.988 | locus YMR219W, strain ESC1, stronger effect = lower value 1 | locus YMR263W, strain SAP30, stronger effect = lower value 0.934 | locus YMR307W, strain GAS1, stronger effect = lower value 1.03 | locus YNL153C, strain GIM3, stronger effect = lower value 0.996 | locus YNL298W, strain CLA4 (second series), stronger effect = lower value 1.02 | locus YNL322C, strain KRE1, stronger effect = lower value 0.991 | locus YNR030W, strain Alg12, stronger effect = lower value 1.02 | locus YOL006C, strain TOP1, stronger effect = lower value 0.98 | locus YPL055C, strain LGE1, stronger effect = lower value 0.88 | locus YPL241C, strain CIN2, stronger effect = lower value 0.935 | locus YPR135W, strain CTF4, stronger effect = lower value 0.961

Cc1cc(/C(N)=N\OC(=O)C(C)(C)C)cc(/C(N)=N\OC(=O)C(C)(C)C)c1
inactive: [3] 0.977 | [4] 0.985 | [5] 0.992 | [6] 0.969 | [7] 0.98 | [8] 0.989 | [9] 0.949 | [1] 0.985 | [10] 0.983 | [11] 0.987 | [12] 0.968 | [13] 0.996 | [14] 0.985 | [15] 0.979 | [16] 0.991 | [17] 0.974 | [18] 0.977 | [19] 0.982 | [20] 0.986 | [21] 0.989 | [22] 0.979 | [23] 0.983 | [24] 0.979 | [25] 1.02 | [26] 1.02 | [2] 0.904 | [27] 1.02 | [28] 1.06 | [29] 0.974 | [30] 0.964 | [31] 0.992 | [32] 0.937 | [33] 1 | [34] 0.993 | [35] 0.962 | [36] 1 | [37] 0.987 | [38] 0.953 | [39] 0.954 | [40] 0.983 | [41] 1.08 | [43] 1 | [44] 0.997 | [45] 0.966 | [46] 0.969 | [47] 0.991 | [48] 0.972 | [49] 0.984 | [50] 0.989 | [51] 0.988 | [52] 1.03 | [53] 0.989 | [54] 0.979 | [55] 0.947 | [56] 0.992 | [57] 0.962 | [58] 1 | [59] 1.03 | [60] 1 | [61] 0.99 | [62] 0.997 | [63] 0.965 | [64] 0.969 | [65] 0.991 | [66] 0.922 | [67] 0.989 | [68] 0.978 | [69] 0.954 | [70] 0.982 | [71] 0.967
active: [42] 0.858

COc1c(Br)csc1C(=O)O/N=C(/N)c1cc(C(F)(F)F)cc(C(F)(F)F)c1
inactive: [3] 0.994 | [4] 0.981 | [5] 0.99 | [6] 0.988 | [7] 0.979 | [8] 0.985 | [9] 0.988 | [1] 0.954 | [10] 0.987 | [11] 0.989 | [12] 1.05 | [13] 0.99 | [14] 0.989 | [15] 0.986 | [16] 1.05 | [17] 0.999 | [18] 1.03 | [19] 0.995 | [20] 0.96 | [21] 0.988 | [22] 1 | [23] 0.987 | [24] 1.06 | [25] 1.1 | [26] 1 | [2] 1.1 | [27] 1.07 | [28] 1.14 | [29] 1.03 | [30] 0.993 | [31] 1.09 | [32] 0.956 | [33] 1.01 | [34] 0.979 | [35] 0.99 | [36] 1.15 | [37] 1.01 | [38] 1.01 | [39] 1.05 | [40] 0.987 | [41] 1.14 | [42] 1.02 | [43] 1.03 | [44] 1.05 | [45] 1.04 | [46] 0.989 | [47] 0.999 | [48] 0.99 | [49] 0.995 | [50] 1.03 | [51] 0.982 | [52] 1.03 | [53] 0.989 | [54] 0.985 | [55] 1.05 | [56] 0.986 | [57] 1.03 | [58] 0.97 | [59] 1.13 | [60] 1.03 | [61] 0.995 | [62] 1.06 | [63] 1.04 | [64] 1.07 | [65] 0.985 | [66] 1.01 | [67] 0.987 | [68] 0.967 | [69] 0.964 | [70] 1 | [71] 0.993
